SMILES strings stand for the structures. Potency and affinity values are given separately. Active and inactive are the calls of the source.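 The calls were made as follows: active = viability below 70% at one or more tested concentrations; inactive = viability above 70% at every concentration.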

This assay can be described thus: host cell viability loss, Vero E6 – synthesized analogs, cytotoxicity control for West Nile virus antiviral project, SAR follow-up (AID 2244). Conditions: CellTiter-Glo luminescence, 72 h, stronger effect = lower value; at 40 µM unless noted.
Consider `CC(=O)Nc1ccc2nc3n(c(=O)c2c1)CCC3`, for which the minimum viability is 79.7% [at 0.625 µM] (inactive).
With `Cc1cccc2nc3n(c(=O)c12)CCC3`, the minimum viability is 78.3% [at 0.625 µM] (inactive).
For the compound `COc1ccc(-c2csc(N(CCCBr)C(=O)c3ccccc3Cl)n2)cc1`, the minimum viability is 70.2% (inactive).
As to `O=C(CSc1nc2ccccc2c(=O)n1-c1ccc(F)cc1F)Nc1ccc(N2CCOCC2)cc1`, the minimum viability was 70.7% (inactive).
Under `COc1ccc(-c2csc(N(C)C(=O)c3ccccc3Cl)n2)cc1` stands 78.5% (inactive); under `COc1ccccc1NC(=O)CSc1nc2ccccc2c(=O)n1-c1ccc(F)cc1`, 78.4% (inactive).
For `Cc1ccc2nc3n(c(=O)c2c1)CCC3` the value was 76.4% [at 0.078 µM] (inactive); for `O=c1c2cccc(Cl)c2nc2n1CCC2`, 79.7% [at 5 µM] (inactive).
With `O=c1c2c(F)cccc2nc2n1CCC2`, the minimum viability was 80.3% [at 2.5 µM] (inactive).
Consider `COc1ccc(NC(=O)CSc2nc3ccccc3c(=O)n2-c2ccc(F)cc2)cc1`, for which the minimum viability is 70.1% (inactive).
Under `CC1(O)c2cc(Br)ccc2N=C2CCCN21` (stereo unspecified) stands 74.6% [at 0.156 µM] (inactive); under `Nc1ccc2nc3n(c(=O)c2c1)CCC3`, 76.6% (inactive).
Take `CCOC(=O)C1(Cc2ccccc2C(F)(F)F)CCN(C2CCN(C(C)=O)CC2)CC1`: the minimum viability is 87% [at 80 µM] (inactive).
`O=c1c2cc([N+](=O)[O-])ccc2nc2n1CCC2`: the minimum viability was 78.7% (inactive).
On to `O=c1c2cc(I)ccc2nc2n1CCC2`, for which the minimum viability is 72.6% (inactive).
Under `CC1CC(C)CN(C(=O)CSc2nc3ccccc3c(=O)n2-c2ccc(F)cc2)C1` (stereo unspecified) stands 74.6% (inactive).

For the origin of these results see PubChem BioAssay AID2244 (Southern Research Specialized Biocontainment Screening …, 2010).
